G9a block: qHTS Assay for Inhibitors of Histone Lysine Methyltransferase G9a | Histone-lysine N-methyltransferase EHMT2 (Homo sapiens), Q96KQ7 | 350,000 compounds, 8.8% hits | AID 504332, 2011 | Potency, µM (titrated, usually from 102 µM), without a hit: at the highest dose activity, negative = inhibition, usual class: inhibitors | G9a H3K9 monomethylation, AlphaScreen, 2 h; note: potency is the fitted concentration of half-maximal effect; nearly all actives have a fitted effect of over 75% in size
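AlphaScreen read-out: biotin-H3K9 peptide (500 nM) methylation by 20 nM enzyme with 20 uM SAM, 2 h at room temperature after 15 min compound preincubation; anti-monomethyl H3K9 antibody plus donor/acceptor beads, 10 min dark.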
MmCpn inh: Inhibitors of TCP-1 ring complex (TRiC) of Methanococcus maripaludis (MmCpn): qHTS | Potency, µM (titrated, usually from 76.9 µM), for the others: at the top dose activity, negative = inhibition, hits mostly inhibitors | Chaperonin Mm-Cpn (Methanococcus maripaludis) | purified Mm-Cpn ATPase, ADP Transcreener TR-FRET | 330,000 compounds, 0.031% hits | AID 504842, 2011; note: potency is the fitted concentration of half-maximal effect; nearly all actives have a fitted effect of over 80% in size
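ATPase turnover read by TR-FRET ADP competition (Eu cryptate antibody/ADP-d2, 665/590 nm): 10uM ATP final, 25nM Mm-CPN final, 30 min 37degC after 10-min compound preincubation, pH 7.4 Tris/KCl/MgCl2/DTT buffer.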
CCT chaperon mod: High-Throughput Screening for Modulators of Cytosolic Chaperonin Activity; purified chaperonin ATPase assay, HTRF ADP detection, 30 min; AID 651819, 2012; 360,000 compounds, 0.3% hits; activity change, % (no concentration beside the values), hits read low; in the data active = activity change below about -30%
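We incubate TRiC, 40 or 20 nM final, with library compounds at 76 uM and 10 uM ATP for 30 min at 37 °C. ADP formed is detected with Transcreener HTRF reagents after 30 min at room temperature.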
PLK1 PBD inh: qHTS for Inhibitors of PLK1-PDB (polo-like kinase 1 - polo-box domain): Primary Screen | Serine/threonine-protein kinase PLK1 (Homo sapiens), P53350 | Plk1 PBD binding of FITC phosphopeptide, fluorescence polarization | Potency, µM, for the others: max response, negative = inhibition, hits mostly inhibitors | 360,000 compounds, 2.8% hits | AID 720504, 2013; note: potency is the fitted concentration of half-maximal effect; series mostly up to about 57 µM; nearly all actives have a fitted effect of over 65% in size
Target sequence (P53350 whole entry, looked up, the tested form may be a part): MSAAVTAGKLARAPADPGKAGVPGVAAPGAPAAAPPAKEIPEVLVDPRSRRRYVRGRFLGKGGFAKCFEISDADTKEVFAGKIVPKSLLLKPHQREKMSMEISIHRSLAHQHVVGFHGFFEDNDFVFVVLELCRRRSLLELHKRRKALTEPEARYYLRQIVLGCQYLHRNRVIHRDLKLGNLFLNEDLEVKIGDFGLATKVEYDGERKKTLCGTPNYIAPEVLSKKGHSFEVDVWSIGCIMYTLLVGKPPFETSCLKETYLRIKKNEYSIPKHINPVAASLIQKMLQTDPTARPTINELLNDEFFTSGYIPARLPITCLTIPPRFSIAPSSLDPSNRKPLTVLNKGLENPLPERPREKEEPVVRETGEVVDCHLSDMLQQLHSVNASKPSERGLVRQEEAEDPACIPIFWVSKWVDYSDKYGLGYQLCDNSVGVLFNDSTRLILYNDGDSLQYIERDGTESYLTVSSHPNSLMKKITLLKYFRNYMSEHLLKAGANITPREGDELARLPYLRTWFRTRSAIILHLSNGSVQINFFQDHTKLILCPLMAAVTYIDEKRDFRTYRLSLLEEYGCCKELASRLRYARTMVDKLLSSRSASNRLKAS
Sfp inh: qHTS Assay for Inhibitors of Bacillus subtilis Sfp phosphopantetheinyl transferase (PPTase) | 4'-phosphopantetheinyl transferase ffp (Bacillus subtilis), Q9F4F7 | Biochemical Sfp PPTase activity, qHTS | Potency, µM, inactives show largest response in the series, negative = inhibition, most hits filed as inhibitors | 310,000 compounds, 3.5% hits | AID 1490, 2009;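 note: the enzyme is Sfp with the accession as filed and its product quenches rhodamine fluorescence; potency is the fitted concentration of half-maximal effect; 0% = enzyme reaction without inhibitor and -100% = no enzyme wells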
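Step 1, compound plus 15 nM Sfp-PPTase, 15 min, room temperature. Step 2, add rhodamine-CoA (5 uM) and BHQ-2-YbbR (12.5 uM). Step 3, read 525/598 nm fluorescence at 0 and 30 min.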
VDR inh: Inhibitors of the vitamin D receptor (VDR): qHTS. VDR-SRC2-3 peptide fluorescence polarization, 2 h. Potency, µM, for inactives: max response, negative = inhibition, hits mostly inhibitors. 400,000 compounds, 0.93% hits; note: potency is the fitted concentration of half-maximal effect
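Reagent solutions, kept cold and dark, are dispensed first; compounds are then pinned in at 23 nl, plates briefly spun, and incubated 2 h at ambient temperature. Inhibition of VDR–SRC2-3 peptide binding is read by fluorescence polarization.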
Starred values were filed as active, the others as inactive; u = inconclusive; x = no result shown; ! = repeats disagree; [ ] = another dose, or the depositor's remark. An excerpt weighted towards active compounds, which were near 10% of everything screened. Unless noted, calls come from the whole dose curve; as a rule, active = well fitted curve in the direction sought with a large enough effect; inconclusive = small, poorly fitted or top-dose-only effect, or another doubt; inactive = no such curve, though single readings can be large; an effect the other way counts as inactive or inconclusive. Unless noted, % is set by controls: 0 for no effect and ±100 for the full control effect.

SMILES | G9a block | MmCpn inh | CCT chaperon mod | PLK1 PBD inh | Sfp inh | VDR inh
C#CCOc1ccc(OC)cc1C(c1c(C)[nH][nH]c1=O)c1c(C)[nH][nH]c1=O | u | 1% | 1 | 21µM* | -3% | u
CC1([N+](=O)[O-])COP(=O)(Nc2ccc(Cl)cc2)OC1 (configuration not stated) | x | x | 0 | -3% | x | 89µM*
CCCC1COC(Cn2cncn2)(c2ccc(Cl)cc2Cl)O1 (configuration not stated) | -7% | -1% | -6 | -13% | u | 50µM*!
CC1(C)CC(=O)C(C2(O)C(=O)NC(=O)NC2=O)=C(O)C1 | u | -6% | -3 | -10% | -17% | 45µM*
COc1ccc2[nH]c3c(c2c1)CCN=C3C | 8.9µM* | 1% | -3 | -10% | -10% | -7%
CC1(C)NCCN2C(=O)CSC21 (configuration not stated) | 79µM* | 0% | 0 | -28% | 23% | -7%
CCCCC/C=C\C/C=C\C/C=C\C/C=C\CCCC(=O)Nc1ccc(O)cc1 | -8%[59 µM] | -13% | x | x | 33% | -1%
COCCOC(=O)c1c(N)n(Cc2ccco2)c2nc3ccccc3nc12 | -29%[59 µM] | -1% | 5 | -16% | 56µM* | 27%
N[C@@]1(C(=O)O)CC[C@@H](C(=O)O)C1 | 30µM*! | 0% | -2 | -2% | x | -6%
COc1ccc(OCC#CCN2CCC(C)CC2)cc1 | 8.9µM* | -1% | 0 | -11% | -21% | -13%
Cc1nn(CCC#N)c2c1P(=S)(N1CCCC1)OC(c1ccc(F)cc1)=N2 (configuration not stated) | 16µM* | 0% | -4 | 13µM* | 10µM* | 25µM*
C/C=C(/C)C(=O)OC1CC[C@]2(C)C3CCC4[C@]5(O)CC(O)[C@]6(O)C(CN7CC(C)CCC7[C@]6(C)O)[C@]5(O)C[C@@]42O[C@]13O (some centres not stated) | x | x | x | x | 2% | 19%
CN1C(=O)/C(=C\c2ccc(N3CCCCC3)o2)C(=O)NC1=S | 32µM* | 0% | 0 | 68% | -14% | -1%
CC(C)(C)OC(=O)N(CCc1ccccc1)Cc1ccc(OCc2cccc(NC(=O)c3ccccc3)c2)cc1 | x | x | 1 | u | x | 2%
CCn1cc(C(=O)O)c(=O)c2ccc(C)nc21 | 8.9µM*! | -1% | 0 | -16% | -10% | -1%
C[C@]12C/C(=C/O)C(=O)C[C@@H]1CC[C@@H]1[C@@H]2CC[C@@]2(C)[C@H]1CC[C@]2(C)O | 18µM* | x | x | x | 1% | u
CC12CCCCC1N(O)CN2O (configuration not stated) | 7.9µM* | 0% | -1 | 0% | -7% | -6%
C[C@]12[C@H](O)CC3C(CC[C@@H]4C[C@@H](O)CC[C@]34C)[C@@]1(O)CC[C@@H]2C1=CC(=O)OC1 (some centres not stated) | x | x | x | x | 5% | x
Cc1ccc2cc(C=C(C#N)C#N)c(Cl)nc2c1 | u | -7% | 0 | 8.4µM* | 56µM* | 35µM*
Cc1ccc(OCCOc2cccc(C=C3C(=O)NC(=O)NC3=O)c2)c(C)c1 | 28µM* | -3% | 0 | 5.3µM* | 50µM* | u
Cc1ccc(OCCn2cccc2/C=C2/C(=O)NC(=O)N(Cc3ccco3)C2=O)cc1 | 50µM* | 0% | 2 | 2.7µM* | u | -12%
CC1Cc2cc3c(cc2C(c2ccc(N)cc2)=NN1)OCO3 (configuration not stated) | 8.9µM* | x | x | x | x | x
Cc1[nH]c2c(Cl)cccc2c(=O)c1CN1CCCCCC1 | u | -3% | -2 | -2% | 1% | 24%
Nc1ccccc1C(=O)c1ccccc1 | -3% | 2% | 0 | -10% | 15% | 4%
C/C(CC(c1ccccc1)c1c(O)c2ccccc2oc1=O)=N\Nc1ccc([N+](=O)[O-])cc1[N+](=O)[O-] (configuration not stated) | 14µM* | 0% | 0 | -25% | -1% | 113%
SMILES | G9a block | MmCpn inh | CCT chaperon mod | PLK1 PBD inh | Sfp inh | VDR inh
CN(Cc1ccccc1)C(=O)c1ccc(NC(=O)C2CCN(C(=O)OC(C)(C)C)CC2)cc1 | x | 2% | -2 | 30µM* | x | -3%
CC1=C2CCC3C4CCC(=O)[C@@]4(C)CCC3[C@]2(C)CCC1=O (some centres not stated) | -35%[2.33 µM] | x | x | x | -4% | 10%
COc1cc(C2c3cc4c(cc3C(O)[C@H]3COC(=O)C23)OCO4)cc(OC)c1OC (some centres not stated) | -2%[2.33 µM] | x | x | x | 13% | 12%
CN(C)CCC=C1c2ccccc2CCc2ccccc21 | -20%[59 µM] | -2% | 1 | -5% | u | -2%
CC(C)N(CC[C@@](C(N)=O)(c1ccccc1)c1ccccn1)C(C)C | -2%[12.7 µM] | x | x | x | 11% | 1%
CNC(=O)OCc1n(C)cc[n+]1C | 6.3µM* | 2% | -6 | -10% | 3% | -14%
NCC1OC(O[C@@H]2[C@H](O)[C@@H](OC3C(O)C(N)CC(N)C3OC3OC(CO)C(O)C(O)C3N)O[C@@H]2CO)C(N)C(O)C1O (some centres not stated) | 11%[12.7 µM] | x | x | x | x | x
CC(C)(C)c1o[nH]c(=O)c1CC(N)C(=O)O (configuration not stated) | -6%[59 µM] | 0% | -1 | -9% | x | -3%
COC(=O)[C@H]1C(=O)c2ccccc2O[C@@](C(=O)OC)(c2ccccc2)[C@@H]1c1ccccc1 | x | x | x | x | 10% | x
COc1ccc(OCC(=O)N2CCN(Cc3nc4cc([N+](=O)[O-])ccc4n3C)CC2)cc1 | 19%[59 µM] | -3% | 0 | 30µM* | 1% | -17%
Cc1ccc(-n2c(O)c(/C=N/Nc3ccccc3)c(=O)[nH]c2=O)cc1C | 7.9µM* | -3% | -3 | -22% | -8% | 3%
CC(=O)C1CCC2C3CCC4CC(O)CCC4(C)C3CC(O)C12C (configuration not stated) | -45%[2.33 µM] | x | x | x | -9% | 5%
N[C@@H](Cc1cc(Br)c(O)c(Br)c1)C(=O)O | 35µM* | -2% | x | x | 50µM* | x
Cn1c(N2CCNCC2)nc2ccccc21 | 40%[12.7 µM] | -1% | 1 | -10% | -3% | 14%
COC(=O)c1ccc2ccn(CC(=O)NC(C)C)c2c1 | u | -2% | 0 | -6% | 15% | -8%
CCN1C[C@@]2(COC(=O)c3ccccc3N3C(=O)CC(C)C3=O)CC[C@H](OC)[C@]34C5C[C@@H]6[C@@H](OC)C[C@@](O)(C5[C@H]6OC)[C@@](O)(C13)[C@@H](OC)C24 (some centres not stated) | x | x | x | x | 16% | 0%
CCOC(=O)[C@]12Cc3cc(C)ccc3[C@H]1N(C1CCCCC1)C(=O)c1ccccc12 | x | x | 0 | 2.7µM* | x | x

Screening results: PubChem, National Center for Advancing Translational Sciences (NCATS)
